A selection: hits, their analogues and other compounds. The true share with any hit is near 2.8%.
PP1 inh: PP1-alpha (human) inhibition in PP5 counter-screen. purified PP1alpha, OMFP fluorescence. inhibition, % at 6.7 µM. 320,000 tested, 0.9% active;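 active = inhibition above the mean inhibition of all tested compounds plus 3 SD, computed separately for each screening campaign, cut at about 15% in these data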
SKKanGAS inh: SKKanGAS growth inhibition | S. pyogenes SKKanGAS, kanamycin growth, BacTiter-Glo, 6 h | inhibition, % at 7.5 µM | 300,000 tested, 1.3% active;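 active = mean replicate score, as percent of positive control median, at least 50; inconclusive = mean below 50 but one replicate at or above 50; inactive = mean and every replicate below 50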;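 note: strain carries kanamycin resistance gene driven by streptokinase promoter and grows in 40 µg/ml kanamycin; loss of luminescence reflects streptokinase promoter inhibition or plain growth inhibition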
Granule exo inh: lytic granule exocytosis inhibition | inhibition, % at 10 µM | AID 651702 | 360,000 tested, 0.66% active | TALL-104 LAMP-1 surface exposure, flow cytometry; cells stimulated with thapsigargin and PMA;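 active = inhibition above about 55%, limit read from the data; inconclusive = no clear call, values can overlap the other calls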
IDE act: IDE (human) activation, cell-based; P14735; HEK cells, FAbeta-B cleavage, fluorescence polarization; 0% vehicle, 100% cell-free pure enzyme wells; activation, % at 5.96 µM; 340,000 tested, 0.073% active; AID 493087;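 active = activation above the mean of all tested compounds plus 3 SD, set per screening campaign, cut at about 17% in these data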
IDE inh: inhibitors of human insulin-degrading enzyme in cells | P14735 | HEK cells, FAbetaB cleavage, fluorescence polarization | inhibition, % at 5.59 µM | 320,000 tested, 0.41% active;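 active = percent inhibition above the average of all tested compounds plus 3 SD, set per screening campaign, cut at about 16% in these data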;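 note: IDE supplied by intact live HEK cells; FP after avidin binding of uncleaved biotin substrate so inhibition keeps polarization high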
PP5 inh: inhibitors of human protein phosphatase 5 (PP5) | purified PP5c, OMFP substrate fluorescence | P53041 | AID 1987 | inhibition, % at 6.7 µM | 320,000 tested, 0.18% active;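 active = inhibition above the campaign's mean inhibition across all tested compounds plus 3 SD, cut at about 9.5% in these data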
Target sequence (P53041 whole entry, looked up): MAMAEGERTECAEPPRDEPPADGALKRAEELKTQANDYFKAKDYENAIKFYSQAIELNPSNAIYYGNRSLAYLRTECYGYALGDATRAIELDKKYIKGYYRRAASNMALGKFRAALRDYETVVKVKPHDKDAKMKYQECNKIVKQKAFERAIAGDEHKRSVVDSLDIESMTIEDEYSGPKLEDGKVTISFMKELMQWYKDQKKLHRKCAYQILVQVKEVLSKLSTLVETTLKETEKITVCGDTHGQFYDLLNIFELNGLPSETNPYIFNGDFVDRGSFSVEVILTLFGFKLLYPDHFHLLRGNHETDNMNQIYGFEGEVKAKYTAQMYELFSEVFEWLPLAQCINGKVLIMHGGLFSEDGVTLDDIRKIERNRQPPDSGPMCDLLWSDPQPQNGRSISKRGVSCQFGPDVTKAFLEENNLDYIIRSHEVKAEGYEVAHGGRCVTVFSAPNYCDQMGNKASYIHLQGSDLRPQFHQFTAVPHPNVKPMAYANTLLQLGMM
Granule exo CP1: blocks lytic granule exocytosis. shares compounds with Granule exo inh. TALL-104 cells, LAMP-1 externalization, flow cytometry; stimulated with PMA plus thapsigargin. inhibition, % at 10 µM. 1,500 tested, 11% active. AID 651954; in the data active = inhibition above about 60%
A number is an active result; . = inactive; ? = inconclusive; / = no result shown.

SMILES	PP1 inh	SKKanGAS inh	Granule exo inh	IDE act	IDE inh	PP5 inh	Granule exo CP1
CCNC(=O)C1CCCN(C(=O)c2ccc(F)c(Cl)c2)CC1 (stereo not given)	/	/	.	/	/	/	/
CCOC(=O)c1c(CSCc2ccccc2)oc2ccc(O)c(CN(C)C)c12	.	.	85	.	.	.	.
c1ccc(CNc2nc(NCC3CC3)nc3cc(-c4ccccc4)sc23)cc1	/	/	71	/	/	/	95
CCS(=O)(=O)c1ncc(Cl)c(C(=O)Nc2ccc(S(=O)(=O)N(C)c3ccccc3)cc2)n1	.	.	56	.	.	.	.
C=CCn1c(CSc2ccccc2[N+](=O)[O-])n[nH]c1=S	.	.	.	.	.	.	/
COc1cccc(N2CCc3c(C)nc4ccc(Cl)cc4c32)c1	/	.	82	.	/	/	.
COc1ccc(CCN2CCCC(CN(C)Cc3cc(Cl)c(O)c(OC)c3)C2)cc1 (stereo not given)	/	.	56	.	/	/	.
C/C(=N\NC(=O)c1ccccc1Cl)c1ccccn1	.	.	.	.	.	.	/
CCOC(=O)Cn1c(=O)oc2cc(S(=O)(=O)N(C)c3cccc(C)c3)ccc21	.	.	62	.	.	.	.
C(=NN=Cc1c[nH]c2ccccc12)c1c[nH]c2ccccc12	/	/	.	/	/	/	/
CSc1ccc2c(c1)C(N1CCN(C)CC1)Cc1ccc(F)cc1S2 (stereo not given)	.	.	69.4	/	.	.	.
NC(=O)c1ccc(NC(=O)COC(=O)C2CCN(S(=O)(=O)c3cccs3)CC2)cc1	/	/	.	.	.	/	/
COc1cccc(C#Cc2c(C=O)n(C)c3ccccc23)c1	.	/	.	.	.	.	/
CC1(C(=O)NCC2CCCCC2)CCN1C(=O)Cc1ccc(-c2ccccc2)cc1 (stereo not given)	/	/	.	/	/	/	/
Cc1cc(OCCCC(=O)Nc2cccc(-n3cnnn3)c2)ccc1Cl	.	.	66	.	.	.	.
Clc1ccc(OCCCNCc2ccccc2)c2ccccc12	.	.	99	.	.	.	.
N#Cc1cccc(CN2CCCN(Cc3ccc(F)cc3)S2(=O)=O)c1	.	.	85	.	.	.	.
COCCCNC(CC(=O)Nc1cc(C)cc(C)c1)C(=O)O (stereo not given)	.	.	.	.	.	.	/
COc1ccccc1-c1cc(C(F)(F)F)nc(S(=O)(=O)CCCC(=O)N2CCCCC2C)n1 (stereo not given)	.	.	64.4	.	.	.	.
Cc1ccc2sc(N(CCCN(C)C)C(=O)CCS(=O)(=O)c3ccccc3)nc2c1C	.	.	84	.	.	.	.
S=c1[nH]cnc2sc(Nc3ccccc3)nc12	/	.	.	.	/	/	/
CCOc1ccccc1NC(=O)Nc1ccc(Br)cc1C	.	.	.	.	.	.	/
Cc1ccc(C)c(C(=O)CCC(=O)Nc2ccc(N3CCN(C)CC3)cc2C)c1	/	/	.	.	.	/	/
O=S(=O)(NCC(c1cccs1)N1CCc2ccccc2C1)c1ccccc1 (stereo not given)	.	.	.	.	.	.	/
O=C(O)c1cccc(NC(=S)N/N=C/c2ccccc2OCc2cccc(Br)c2)c1	/	.	.	.	/	/	/
SMILES	PP1 inh	SKKanGAS inh	Granule exo inh	IDE act	IDE inh	PP5 inh	Granule exo CP1
O=c1[nH]c2cccc(F)c2n2cccc12	.	.	.	.	.	.	/
Nc1ncnc2c1C1(CCCCC1)Cc1ccccc1-2	.	.	.	.	.	.	/
CCNc1nc(-c2sc(NC(=O)C(C)(C)C)nc2C)c(-n2cc(-c3ccccc3)nn2)s1	/	/	79	/	/	/	.
CN(c1ccccc1)S(=O)(=O)c1cccc(C(=O)NCCc2c[nH]c3ccccc23)c1	.	.	66	.	.	.	86
c1ccc2c(N3CCCC3)nc(-c3ccncc3)nc2c1	.	.	60	.	.	.	.
COc1ccccc1CNc1nc(NCc2ccc(C(C)C)cc2)c2sccc2n1	/	/	62	/	/	/	85
Cc1ccc(-c2nc(CS(=O)(=O)CC(=O)Nc3cc(F)ccc3F)c(C)o2)cc1	.	.	.	.	.	.	/
COC(=O)C1=CN(c2ccc(N3CCOCC3)cc2)C(N)=C(C#N)C1c1cccc(F)c1 (stereo not given)	/	/	.	/	/	/	/
O=C(NC1CCCCC1)C(CCc1ccccc1)N1CCc2ccccc2C1 (stereo not given)	/	/	.	/	/	/	/
Cc1ccc2c(Cl)cc(Cl)c(OCc3c(C)noc3C)c2n1	.	.	59	.	.	.	.

Assay outcomes (PubChem)
